For 39 sequences, sensor-assay potency score (higher = more potent) results are on record in the OligoGym collection.
Further: reference of the scale not given here.

The first assay has as its target ITGAM. Description: pooled miR-30 sensor sort-seq; sequence = guide strand. The following applies: shRNA.
As to TTGAACTCCATGATTGCCTTGA, the sensor-assay potency score (higher = more potent) stood at 0.856.

With TATTGATGCTGCATGACCCGAC, the sensor-assay potency score (higher = more potent) came to 0.154. Same read-out and setting: under TTAAACAAGATCTCAGCTGTGC stands 0.114; under TTGCTGTCCACGTCCACGGAGC, -1.3; under TTACACTCAAATACATTCCTTG, 0.424.

The next assay addresses ITLN1. Described as above. The following applies: shRNA.
With TAGACCACAGGGATCACCGGGC, the sensor-assay potency score (higher = more potent) turned out to be 0.112. On the same count and under the same terms, under TTTCACTGGATATTTCTGGTAG stands 0.272; under ATGCACTAGGACATTCGTCTTT, -0.936; under TTGTCAGTCCAACACTTTCCTT, -1.43. On the same count and under the same terms, for TTAGCCTCATCTGTACTCCATC the value was -0.855; for TAACATTCTAGCTACTGGGTAA, -0.292; for TGTCAGTCCAACACTTTCCTTC, 0.0274. Still for that read-out and setting: for TGAACTGAACAAATCCCGCAGT the value was 0.114; for TGCACTAGGACATTCGTCTTTG, -0.456. In turn, TTCCATATCCACTCCAATCAAA yielded a sensor-assay potency score (higher = more potent) of -1.07. In turn, TTCGTCTTTGATTTCCTTGCAG registered a sensor-assay potency score (higher = more potent) of 0.319. The same measure, in the same setting: for TCGTCTTTGATTTCCTTGCAGC the value was -0.887.

Another assay addresses ITPRIP. The description is as above. Particulars: shRNA.
TTGAAGGGCATGAACTTCCCTG displayed a sensor-assay potency score (higher = more potent) of 0.113. The same measure, in the same setting: for TTCTTCTGGAGCAAGCTCTTCT the value was -0.26; for TTGATCTTCAGGGACCCCGGGC, -0.883. On the same count and under the same terms, under TTTTCAGTGAACTTTCTCCTGG stands -0.029; under TTGGTCTTGCCGCAGATGCAGC, -1.52.

On to TTCAAGTACAGACTGGATCTGG, for which the sensor-assay potency score (higher = more potent) stood at 0.622. Still for that read-out and setting: under TGAACGGAACTTGATCTTCAGG stands -1.39. For the sequence TAGGAGGTGCAGTAGGGCCGTC, the sensor-assay potency score (higher = more potent) is -0.656.

Turning to TTAGAAGCAGCTTTGGTGCAGA, the sensor-assay potency score (higher = more potent) stood at 0.222.

In turn, TAAGGCAGCATGAAACACCAAG registered a sensor-assay potency score (higher = more potent) of -0.493. For TTTAGTGTCGTCCTGAGGAAGT, the sensor-assay potency score (higher = more potent) is -0.751. The same measure, in the same setting: for TTGAGCATCTCATAGAAGGAGT the value was -0.45.

The target in the next assay is JAM3. Described as above. The following applies: shRNA.
TAGAGTAAGAAGAGTAGTGGTC had a sensor-assay potency score (higher = more potent) of 0.457. The same measure, in the same setting: under TTCTGAATGAGTGTCTAGCTCT stands -0.216; under TTCACTTGCACAGTTAACTCGA, 0.721. The same measure, in the same setting: under TTGTTGATGAAGTAGCCACGTC stands -0.698; under TAGCAGAGGTATGTGCACGTGC, -0.388; under TTATTGTTGATGAAGTAGCCAC, -0.389. In turn, TTTCCTTGCGGTCATTTCGAGC yielded a sensor-assay potency score (higher = more potent) of -1.23. The same measure, in the same setting: for TTGATGAAGTAGCCACGTCTGT the value was -0.852. The same measure, in the same setting: under TGAGTGTCTAGCTCTGTCCGAG stands -0.68. The same measure, in the same setting: for TAAAGGGCTGAGTCTCTCCGTG the value was -0.394.
